Test results as given in ChEMBL document CHEMBL3988442, “University of Dundee, Small-Polar-MMV Screening Library” (2021).

Target: AMP-activated protein kinase, AMPK (Homo sapiens) (UniProt P54646+O43741+P54619+Q9UGJ0+Q9Y478+Q13131+Q9UGI9)
Assay: AMP-dependent Kinase enzyme assay. An in vitro enzyme assay that detects ADP turnover that is directly proportional to AMPK activity. This uses naive AMPK that is activated during the assay with MK-8722
Format: functional
Set-up: scale not given: direction of the effect not stated beside the values
Details: 30 µM

First: Cc1ccc(-c2cc(CS(=O)(=O)NC3CCCNC3=O)on2)cc1 (centres undefined)
Second: Cc1ccc(-c2ccccc2CC2CNCCNC2=O)c(C)c1 (centres undefined)
The Percent Effect of the first is higher: 5.82% for the first, 2.34% for the second.

Compared with `Fc1ccc(C2(CNCC(F)F)CCOC2)cc1` (centres undefined), `COc1ccccc1CCNC(=O)CNCC1CN(C)CCO1` (centres undefined) is lower in Percent Effect: 3.05% for the first, -4.87% for the second.

First: COc1nccc(N2CC[C@H](N3CCOCC3)[C@H](CCCO)C2)c1C#N
Second: COCC1CCCN(c2cncc(OCc3ccccc3)n2)C1 (centres undefined)
The Percent Effect of the first is lower: -3.46% for the first, 1.9% for the second.

First: COc1ccc(Cl)cc1C(=O)NCc1cnn(C)c1C
Second: Cn1ncnc1NCc1ccc(Cl)cc1
The Percent Effect of the first is higher: 7.53% for the first, 7.15% for the second.

Going from `c1csc(CN(Cc2ccsc2)CC2CCCO2)n1` (centres undefined) to `CN(Cc1cc(Cl)c2c(c1)OCO2)Cc1cscn1`, the Percent Effect falls from 5.59% to -12.9%.

First: Cc1nc(C2CCCNC2)cc(N2CCc3nc(N)sc3C2)n1 (centres undefined)
Second: O=C(c1ccc(-n2cnnc2)cc1Cl)N1CCCC2(CCNC2)C1 (centres undefined)
The Percent Effect of the first is higher: 3.73% for the first, 0.724% for the second.

Compared with `Cc1nc(C)c(COc2ccc(S(=O)(=O)N(C)C)cc2)s1`, `CC(NC(=O)Nc1ccc(-c2csnn2)cc1)C(=O)NC(C)(C)C` (centres undefined) is lower in Percent Effect: 4.6% for the first, -8.32% for the second.

Going from `Cn1ccnc1-c1cnn(CC(=O)Nc2ccnn2C)c1` to `CNC(=O)CCOC(=O)c1cccc(-n2cccn2)c1`, the Percent Effect rises from -2.32% to 7.17%.

First: COC(=O)C1(NCC(=O)Nc2cc(C)ccc2OC)CCCCC1
Second: CCNC(=O)c1ccc(NC2CCOC3(CCCCC3)C2)nn1 (centres undefined)
The Percent Effect of the first is lower: -3.05% for the first, 3.88% for the second.

`CN1CCOC(CNCC(=O)NCCCc2ccccc2)C1` (centres undefined) was tested, and the Percent Effect was -10%.
